# The list is not random: actives were taken first. Their share in the collection is about 3.2%.
# RGS12 GoLoco inh – RGS12 GoLoco-Gai1 interaction inhibition | Potency, µM (series often up to 61.6 µM), without a hit: at the top dose activity, negative = inhibition, hits mostly inhibitors | 230,000 tested, 0.44% active | AID 880 | Gai1:RGS12 GoLoco peptide FP, rhodamine, 10 min | P63096; active = well fitted inhibition curve with a large enough effect, not every such curve was filed as active; inactive = no such curve, though single readings can be large or run the other way; note: nearly all actives have a fitted effect of over 30% in size
# Target sequence (P63096 whole entry, looked up): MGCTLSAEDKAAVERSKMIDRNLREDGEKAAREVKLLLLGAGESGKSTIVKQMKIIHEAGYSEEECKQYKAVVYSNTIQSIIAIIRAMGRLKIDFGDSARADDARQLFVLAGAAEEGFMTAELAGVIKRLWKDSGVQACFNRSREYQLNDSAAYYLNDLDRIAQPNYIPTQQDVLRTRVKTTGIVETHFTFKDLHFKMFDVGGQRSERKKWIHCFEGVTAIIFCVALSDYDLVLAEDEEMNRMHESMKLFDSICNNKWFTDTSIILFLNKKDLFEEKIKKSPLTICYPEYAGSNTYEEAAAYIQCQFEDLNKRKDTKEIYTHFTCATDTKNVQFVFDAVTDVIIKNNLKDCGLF
# TRb-SRC2 inh – inhibitors of human thyroid hormone receptor beta-SRC2 interaction | P10828 | TRbeta-SRC2 peptide binding, fluorescence polarization; receptor liganded with 1 µM T3 | Potency, µM (highest dose often 106 µM), for the others: at the highest dose activity change, negative = inhibition, most hits filed as inhibitors | 280,000 tested, 0.065% active | AID 1469;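 note: plate controls were bound peptide for no effect and peptide without receptor for full effect; nearly all actives have a fitted effect of over 50% in size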
#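 Human TRb LBD (0.6 uM) plus Texas Red-labeled SRC2 peptide (20 nM), 1uM T3, 5% DMSO, 5 hr at ambient temperature. Decreased polarization (555/632 nm) flags inhibition; data normalized to free and bound peptide controls.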
# TexasRed fluor – counter-screen for TRb-SRC2 inhibitors: fluorescence interference | TRb/SRC2 Texas Red total fluorescence interference | 280,000 tested, 0.29% active | Potency, µM (doses to about 106 µM), inactives show at the highest dose fluorescence change, negative = quenching; active = well fitted curve in either direction with a large enough effect; inconclusive = small, poorly fitted or top-dose-only effect
#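 Flags fluorescent or light-absorbing compounds by total fluorescence, S + 2P, at 555 nm excitation and 632 nm emission. Mixture: 20 nM Texas Red SRC2 peptide, 0.6 uM human TRb LBD, 1 uM T3, 5% DMSO; compound exposure 5 h at ambient temperature.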
# Tau FP inhib – tau fibrillization inhibition (FP); K18 P301L tau heparin fibrillization, Alexa594 FP, 6 h; Potency, µM (highest dose often 57.7 µM), without a hit: at the highest dose activity, negative = inhibition, usual class: inhibitors; 280,000 tested, 0.39% active; note: nearly all actives have a fitted effect of over 55% in size
# Target sequence (P10636 561-689 P618L limits assumed): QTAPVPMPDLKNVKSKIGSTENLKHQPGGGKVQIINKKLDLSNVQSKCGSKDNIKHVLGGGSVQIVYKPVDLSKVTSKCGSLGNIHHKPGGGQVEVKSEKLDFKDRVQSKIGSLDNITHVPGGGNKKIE
#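 Quantitative HTS format: compounds meet 15 uM recombinant K18 P301L tau and Alexa 594-tau tracer in 100 mM sodium acetate pH 7; 20 uM heparin triggers fibrillization at 37 C over 6 hr; FP gives the signal.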
# Tau fluor counter – counter-screen for tau fibril formation inhibitors. tau K18 P301L Alexa594 fluorescence, heparin fibrillization. Potency, µM (titrated, usually from 57.7 µM), inactives show top-dose activity change, negative = decrease. 280,000 tested, 0.93% active. AID 1463; note: nearly all actives have a fitted effect of over 55% in size
#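 Human tau K18 P301L (15 uM unlabeled, 0.24 uM Alexa 594-labeled) in 100 mM sodium acetate pH 7 with 20 uM heparin, 6 hr at 37 C. ThT 30 uM added, 1 hr ambient; Alexa 594 FP and total fluorescence read at 555/632 nm.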
# Tau fibril ThT – blocks human tau fibril formation measured by thioflavin T; Potency, µM (doses to about 57.4 µM), for the others: at the highest dose activity, negative = inhibition, actives largely listed as inhibitors; recombinant tau K18 P301L (four-repeat tau fragment), heparin-induced fibrillization, ThT fluorescence; 270,000 tested, 2.1% active; AID 1460; P10636; note: nearly all actives have a fitted effect of over 55% in size
#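 Heparin-induced (20 uM) aggregation of recombinant human K18 P301L tau, 15 uM unlabeled with 0.24 uM labeled, pH 7 acetate buffer, 6 hr at 37 C with compound. Fibrils quantified by 30 uM ThT fluorescence after 1 hr ambient incubation.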
# * hit, by the source's call; ? = inconclusive; / = no result shown; [ ] = another dose, or the depositor's remark. Unless noted, calls come from the whole dose curve; as a rule, active = well fitted curve in the direction sought with a large enough effect; inconclusive = small, poorly fitted or top-dose-only effect, or another doubt; inactive = no such curve, though single readings can be large; an effect the other way counts as inactive or inconclusive. Unless noted, % is set by controls: 0 for no effect and ±100 for the full control effect; potency is the fitted concentration of half-maximal effect.
SMILES,RGS12 GoLoco inh,TRb-SRC2 inh,TexasRed fluor,Tau FP inhib,Tau fluor counter,Tau fibril ThT
CC1(C)CC2(CC(c3ccc(F)cc3)c3ccc(O)cc3O2)NC(=S)N1 (stereo unspecified),-3.9%,2.0%,2.5%,-12.3%,-17.5%,/
COC(=O)C1(Cc2ccccc2)C=C2C(=C(C(C)C)C(=O)C2C)CN1 (stereo unspecified),-5.6%,10.2%,1.4%,-4.2%,-15.7%,?
CC(C)(CCCCCCCCCCC(C)(C)CC(=O)O)CC(=O)O,/,-1.7%,-0.5%,/,/,/
COc1ccc(O)cc1,2.3%,2.2%,-3.2%,/,/,/
Nc1cccc2nsnc12,0.7%,3.9%,1.0%,?,-15.7%,28.2µM*
CC(C)(C)C(=O)C1C(=O)c2ccccc2C1=O,10µM*,-3.3%,-1.4%,/,/,/
Cc1cc(Nc2ccccc2)n(-c2nc3ccccc3[nH]2)n1,7.3%,-7.2%,-3.7%,-14.4%,25.1µM*[quencher],?
CC(C)(C)c1cc(/C=C(\C#N)C(N)=S)cc(C(C)(C)C)c1O,103.9%,8.2%,-2.1%,3.2%,?,?
COc1ccc(/C=C/c2cc(C(F)(F)F)[nH]c(=O)n2)cc1OC,22.0%,2.2%,-4.3%,-4.1%[2.34 µM],13.7%,10.9%
CC1C/C(=C/c2ccco2)C(=O)/C(=C/c2ccco2)C1 (stereo unspecified),16.8%,-3.2%,-1.1%,?,-29.1%,25.1µM*
N#CC1(C#N)C(c2ccccc2)OC23CCCCC2C1(C#N)C(=N)O3 (stereo unspecified),-126.2%,44.7µM*,?,-3.3%,-6.6%,-14.0%
O=[N+]([O-])c1ccc2c(c1Nc1ccccc1Cl)=NC1(CCCCC1)N=2,-23.2%,8.8%,-1.4%,0.4%,-15.1%,-19.6%
CCSC[C@H](NC(=O)[C@H](C)NC(=O)[C@@H](N)Cc1ccc(O)cc1)C(=O)N[C@@H](CC(=O)O)C(=O)N[C@H](C(=O)N[C@@H](C)C(=O)N[C@H](C(=O)N[C@@H](CSCC)C(=O)N[C@H](C(=O)N[C@H](C(=O)N[C@@H](Cc1cnc[nH]1)C(=O)N[C@@H](CCCNC(=N)N)C(=O)N[C@@H](CC(C)C)C(=O)N[C@@H](C)C(=O)NCC(=O)N[C@@H](CC(C)C)C(=O)N[C@@H](CC(C)C)C(=O)N[C@@H](CO)C(=O)N[C@@H](CCCNC(=N)N)C(=O)N[C@@H](CO)C(=O)NCC(=O)NCC(=O)N[C@H](C(=O)N[C@H](C(=O)N[C@@H](CCCCN)C(=O)N[C@@H](CC(N)=O)C(=O)N[C@@H](CC(N)=O)C(=O)N[C@@H](Cc1ccccc1)C(=O)N[C@H](C(=O)N1CCC[C@H]1C(=O)N[C@H](C(=O)N[C@@H](CC(N)=O)C(=O)N[C@H](C(=O)NCC(=O)N[C@@H](CO)C(=O)N[C@@H](CCCCN)C(=O)N[C@@H](C)C(=O)N[C@@H](Cc1ccccc1)C(N)=O)C(C)C)[C@@H](C)O)C(C)C)C(C)C)C(C)C)[C@@H](C)O)C(C)C)[C@@H](C)O)[C@@H](C)O,/,-6.5%,1.1%,/,/,/
Nc1ccc(-c2ccc(N)c(O)c2)cc1O,43.3%,7.3%,-22.8%,/,/,/
CC1=NC(=O)C(N=Nc2cccc(O)c2)N1c1ccccc1 (stereo unspecified),15.8µM*,-0.8%,-7.1%,-4.5%,?,5.01µM*
Cc1[nH]n(C(N)=S)c(=O)c1N=Nc1cc(-c2ccc(Br)cc2)[nH]n1,11.3%,-3.2%,-16.0%,3.0%,?,2.24µM*
CCCCN1CCc2[nH]c(=S)[nH]c(=O)c2C1,-18.5%,-21.8%[53 µM],0.708µM*[quencher],5.1%,-4.5%,-4.9%
Oc1c(Cl)cc(Cl)cc1/C=N/NC(=S)NC1CC2C=CC1C2 (stereo unspecified),-1.3%,-0.4%,-7.9%,7.4%,28.2µM*[quencher],?
CN1CCN(c2ncc3ncc(=O)n(CCC#N)c3n2)CC1,6.4%,/,/,/,/,/
CC(N)(C(=O)O)c1ccc(S(=O)(=O)O)cc1 (stereo unspecified),7.3%,-0.3%,-1.3%,0.2%,0.4%,-1.8%
Cc1ccc(C)c(S(=O)(=O)Nc2cc(SCC(=O)O)c(O)c3ccccc23)c1,-0.3%,?,-22.3%,7.94µM*,?,3.55µM*
O=C1/C(=C/C=C/c2ccco2)SC(=S)N1NS(=O)(=O)c1ccccc1,41.9%,12.6%,-28.4%,15.8µM*,?,/
O=C(O)COc1ccc(OCCNC[C@H](O)COc2ccccc2)cc1,-1.4%,7.4%,-2.9%,-5.0%,-5.0%,-4.5%

# Source: PubChem BioAssay
